# Laboratory results reported in PubChem BioAssay.
# Active and inactive are the calls of the source.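 How the source made its calls, unless noted: active means inhibition above 20% together with a positive visual image hit; inconclusive means visual image hit but inhibition not above 20%; inactive means no visual image hit.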
# How the values were obtained:
# [1] = inhibitors of TNFa-induced NFkB p65 translocation, primary screen, imaging, HUVEC, MLSMR starter and 10KST1 sets (AID 438); settings: HUVEC TNFa-induced p65 nuclear translocation; cell count: measured here: nuclei count (cytotoxicity indicator), at 2.08 µM; inhibition: at 2 µM, stronger effect = higher value, 0% TNFa-plus-vehicle, 100% no-TNFa wells;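 further: compound added about 3h40 before a 20 min TNFalpha stimulation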;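 on inhibition: signal is the nuclear over cytoplasmic p65 intensity ratio per well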
# [2] = reduction of polyQ htt aggregates in cells – imaging, exon1htt(103Q)mCFP cells, high-content imaging, primary screen (AID 483;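 active means visual image review flags a hit and inhibition of aggregation exceeds 20%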;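 further: compound exposure lasted 3 days before fixation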;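 on nuclei count: percent of the per-plate median nuclei count of sample wells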); settings: exon1htt(103Q)mCFP cell line, aggregate imaging, at 2 µM; inhibition of aggregation: stronger effect = higher value; nuclei count: measured here: cell count, toxicity
# [3] = endothelial E-selectin expression blockers – imaging, HUVEC, immunofluorescence, MLSMR starter and 10KST1 sets, primary screen (AID 487;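 active means visually confirmed hit in the image check and inhibition above 20%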;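 on inhibition: signal is fraction of cell area covered by stained E-selectin grains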;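 on nuclei count: 100% = median nuclei count of all wells on the same plate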); settings: HUVEC TNFalpha-induced E-selectin immunofluorescence imaging, at 2 µM; inhibition: stronger effect = higher value; nuclei count: measured here: cell number, toxicity
# [4] = biological target: Voltage-gated potassium channel subunit beta-2 (Rattus norvegicus) (UniProt P62483); test: inhibitors of rat Kvbeta2 reductase activity – biochemical, NADPH fluorescence, primary screen (AID 622;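 active means fluorescence slope higher than the sample average by over 3 SD, cut at about -0.22 in these data, passing the limit was not always enough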;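 further: slope of raw intensity against log time taken from 70 to 1610 s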); settings: recombinant KvBeta, 4-cyanobenzaldehyde reduction, at 10 µM, stronger effect = higher value
# [5] = biological target: Voltage-gated potassium channel subunit beta-2 (Rattus norvegicus) (UniProt P62483); test: enhancers of rat Kvbeta2 NADPH turnover – biochemical, NADPH fluorescence, primary screen (AID 623;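 active means NADPH fluorescence slope more negative than the mean of all samples by about 3 SD, 99.7% confidence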;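 further: fluorescence intensity change per second fitted from 20 to 320 s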); settings: Recombinant KvBeta, NADPH fluorescence decrease slope, 10 min; at 10 µM; stronger effect = lower value
# [6] = biological target: Alpha-2C adrenergic receptor (Homo sapiens) (UniProt P18825); test: compounds altering alpha2C-coupled GIRK flux – cell-based, HEK293 alpha2C/GIRK1/2, thallium flux, primary screen (AID 624;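 active means fluorescence slope after compound addition differing from the mean of all screened samples at 99.7% confidence, in either direction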;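 further: slope of fluorescence ratio to pre-addition baseline per second over 15 to 24 s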); settings: thallium flux BTC fluorescence, at 10 µM, actives lie on both sides
# [7] = blockers of RIG-like receptor reporter activation – cell-based, Sendai virus stimulus, luciferase, 10K MLSCN set, TLR/RLR signaling modifier project, primary screen (AID 602276;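 active means inhibition at or above 50% at 10 µM; inactive means inhibition below 50%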;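 further: firefly luciferase from ISG56 promoter only with Renilla not read in this screen; 0% = Sendai virus plus DMSO and 100% = medium plus DMSO without virus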); settings: HEK293 RL24 IRF3 luciferase reporter, at 10 µM, stronger effect = higher value
# [8] = TLR3 IRF3 reporter activation blockers – cell-based, poly I:C stimulus, luciferase, 10K MLSCN set, primary screen (AID 602277;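 active means inhibition of the reporter signal at or above 50%; inactive means inhibition below 50%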); settings: HEK293-TLR3 RL24 IRF3 luciferase reporter, at 10 µM, stronger effect = higher value
# Alpha-2C adrenergic receptor (Homo sapiens), sequence (P18825 whole entry, looked up): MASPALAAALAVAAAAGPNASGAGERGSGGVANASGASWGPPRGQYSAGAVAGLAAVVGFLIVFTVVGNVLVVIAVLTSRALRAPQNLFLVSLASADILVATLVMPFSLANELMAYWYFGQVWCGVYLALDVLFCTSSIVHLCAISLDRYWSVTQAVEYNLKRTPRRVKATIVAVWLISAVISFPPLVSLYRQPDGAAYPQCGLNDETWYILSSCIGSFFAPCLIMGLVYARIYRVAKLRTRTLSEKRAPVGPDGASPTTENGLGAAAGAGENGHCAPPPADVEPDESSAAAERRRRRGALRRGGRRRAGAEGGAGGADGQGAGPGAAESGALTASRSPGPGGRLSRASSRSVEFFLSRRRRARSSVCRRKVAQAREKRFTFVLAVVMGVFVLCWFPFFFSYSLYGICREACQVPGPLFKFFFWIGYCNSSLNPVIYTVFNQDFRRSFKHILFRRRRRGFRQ
# Voltage-gated potassium channel subunit beta-2 (Rattus norvegicus), sequence (P62483 whole entry, looked up): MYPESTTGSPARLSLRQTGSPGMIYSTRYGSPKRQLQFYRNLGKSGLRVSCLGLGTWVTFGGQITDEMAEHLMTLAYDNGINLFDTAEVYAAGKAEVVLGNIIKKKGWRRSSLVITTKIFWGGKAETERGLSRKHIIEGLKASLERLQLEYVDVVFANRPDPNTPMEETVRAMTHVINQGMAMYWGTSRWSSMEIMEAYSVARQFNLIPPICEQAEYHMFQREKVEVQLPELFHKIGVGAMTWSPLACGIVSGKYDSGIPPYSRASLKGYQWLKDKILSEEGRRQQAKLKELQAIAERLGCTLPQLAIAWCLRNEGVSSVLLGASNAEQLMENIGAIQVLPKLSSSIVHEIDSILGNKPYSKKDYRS
Compound,cell count [1],inhibition [1],inhibition of aggregation [2],nuclei count [2] [%],inhibition [3],nuclei count [3] [%],fluorescence slope [4],NADPH fluorescence slope [5],slope [6],inhibition [7],inhibition [8]
CCOC(=O)c1ccc(Oc2nc(SC)nc(N(C)C)n2)cc1,467,5.5% (inactive),-5.2% (inactive),110,-308% (inactive),133,-0.34 (inactive),7.8e-06 (inactive),0.00652 (inactive),3.96% (inactive),4.44% (inactive)
COC(=O)c1ccccc1NC(=O)CC(NCc1ccccc1)C(=O)O (centres undefined),619,-5% (inactive),-34.3% (inactive),124,-21.4% (inactive),116,-0.418 (inactive),-8.7e-06 (inactive),0.00289 (inactive),-10.8% (inactive),16.2% (inactive)
Cn1c(-c2ccc(F)cc2)cnc1SCC(=O)Nc1ccccc1N1CCOCC1,458,1.4% (inactive),53.7% (active),63.3,-76.1% (inactive),90.4,-0.31 (inactive),-2.7e-05 (inactive),0.00572 (inactive),-29.2% (inactive),-99% (inactive)
CC(NC(=O)c1noc2c1CCCCC2)c1ccccc1 (centres undefined),936,6.9% (inactive),-5% (inactive),154,-24.9% (inactive),126,-0.618 (inactive),-3.4e-05 (inactive),0.00631 (inactive),-24.9% (inactive),-53.9% (inactive)
COc1ccc(-c2[nH]nc3c2C(c2ccncc2)C(C#N)=C(N)O3)cc1 (centres undefined),441,6% (inactive),2.5% (inactive),113,-6.7% (inactive),100,-0.31 (inactive),-4.4e-05 (inactive),0.00483 (inactive),6.11% (inactive),99% (active)
O=C(NC1CCN(Cc2ccccc2)CC1)C1CCN(S(=O)(=O)c2cccc3cccnc23)CC1,526,-11.6% (inactive),7.8% (inactive),83.4,-4.4% (inactive),99.2,-0.561 (inactive),7.4e-08 (inactive),0.00666 (inactive),-12.5% (inactive),8.2% (inactive)
COc1ccc(NC(=O)CSc2c(C)nn(-c3nnc(C)c(=O)[nH]3)c2C)cc1,387,-4.5% (inactive),-12.6% (inactive),107,-170% (inactive),134,-0.537 (inactive),2e-05 (inactive),0.00687 (inactive),1.41% (inactive),3.06% (inactive)
CC(=O)c1cc(Cl)ccc1OC(=O)c1ccco1,475,0.5% (inactive),-8.1% (inactive),106,-48.1% (inactive),124,-0.475 (inactive),-9e-05 (inactive),0.00476 (inactive),18.4% (inactive),21% (inactive)
CC(=O)c1ccc(NC(=O)C2CCN(S(=O)(=O)c3cccc4cccnc34)CC2)cc1,591,8.3% (inactive),-7.6% (inactive),102,-11.2% (inactive),115,-0.559 (inactive),-1.3e-05 (inactive),0.0063 (inactive),14.2% (inactive),32.1% (inactive)
Cc1cc(C)n(-c2nc3c(c(=O)n(Cc4ccc(Cl)c(Cl)c4)c(=O)n3C)n2C)n1,404,-1.4% (inactive),1.2% (inactive),105,-8.9% (inactive),115,-0.6 (inactive),-1.8e-05 (inactive),0.00595 (inactive),4.56% (inactive),21.6% (inactive)
COC(=O)Cc1c(C)c2ccc(OCC(=O)N3CCOCC3)cc2oc1=O,439,15.7% (inactive),7.7% (inactive),113,-28.7% (inactive),74.6,-0.363 (inactive),-1.5e-05 (inactive),0.00545 (inactive),17.8% (inactive),13.9% (inactive)
CCCCC(=O)NCCNc1nc2c(c(=O)n(C)c(=O)n2C)n1Cc1ccccc1,555,-6.3% (inactive),-14.2% (inactive),105,28.6% (inactive),106,-0.615 (inactive),-5.2e-06 (inactive),0.00636 (inactive),15.2% (inactive),24.6% (inactive)
O=C(NCc1ccc2c(c1)OCO2)c1cccc2c1C(=O)N(C1CCCCC1)C2,570,-5% (inactive),-12.5% (inactive),108,3.2% (inactive),115,-0.615 (inactive),-1.7e-05 (inactive),0.00632 (inactive),8.65% (inactive),15.3% (inactive)
Cn1nnc2cc(C(=O)N3CCCCCC3)ccc21,933,2.7% (inactive),-9% (inactive),105,-5.7% (inactive),107,-0.478 (inactive),-4.7e-05 (inactive),0.00659 (inactive),-1.25% (inactive),12.6% (inactive)
